Cav3 T inh = Cav3.2 calcium influx blockers – cell-based, Fluo-4 calcium fluorescence, FDSS, MLSMR library, primary screen; Cav3.2-expressing cells; stronger effect = lower value; B-score at 10 µM; 4% of 100,000 active;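 active means single-dose well whose peak fluorescence ratio is a statistical outlier from its plate by either plate-standardised score or position-corrected B-score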
CYP2C9 act = human CYP2C9 activators, primary screen, biochemical, luminescence. Cytochrome P450 2C9 (Homo sapiens), P11712. recombinant CYP2C9, luciferin-H conversion; stronger effect = higher value; factor 1 = untreated enzyme, 0 = blocked. activation factor at 5 µM. 1.4% of 96,000 active. AID 1024, 2008;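 active means activation factor of 2 or more for CYP2C9 at a 5 µM dose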;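 further: 0 = sulfaphenazole-blocked wells and 1 = vehicle-only wells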
CYP2C19 inh = blockers of cytochrome P450 2C19 activity – biochemical, luminescence, ADME assay, primary screen; inhibition, % at 5 µM; 21% of 96,000 active; CYP2C19 Supersomes, luciferin-H EGE luminescence, 30 min; AID 778, 2007; P33261;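 active means CYP2C19 inhibition above a set limit at 5 µM in the primary screen, cut at about 50% in these data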;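 further: plate controls were negative control wells for no effect and 2.5 mM tranylcypromine positive control for full effect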
CYP2C9 inh = blockers of cytochrome P450 2C9 activity – biochemical, luminescence, ADME assay, primary screen; CYP2C9 Supersomes, luciferin-H conversion; inhibition, % at 5 µM; 20% of 96,000 active; P11712;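 active means blocking of liver enzyme CYP2C9 beyond about 50% at 5 µM, limit read from the data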
CYP2C19 activ = human CYP2C19 activators, primary screen, biochemical, luminescence. Cytochrome P450 2C19 (Homo sapiens), P33261. recombinant CYP2C19, luciferin-H EGE luminescence; stronger effect = higher value; 0 = fully inhibited enzyme, 1 = untreated enzyme. activation factor at 5 µM. 96,000 tested, under 10 active;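 active means activation factor of at least 2 at 5 µM in the primary screen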;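 further: 0 = wells with 2.5 mM tranylcypromine and 1 = vehicle-only wells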
* hit, by the source's call; . = no result shown. In the library only some 27% were active in any assay of this set; here they are far more common.

SMILES	Cav3 T inh	CYP2C9 act	CYP2C19 inh	CYP2C9 inh	CYP2C19 activ
CCOC(=O)c1nnn(-c2nonc2-n2cccc2)c1CCl	-0.35	0.3	23	68*	0.8
CS(=O)(=O)N1CCN(Cc2ccccc2C(F)(F)F)CC1	-0.093	0.8	73*	18	0.3
COC(=O)c1c(C(=O)OC)c(-c2ccc(C)cc2)n2c1CS(=O)C2 (stereo unspecified)	0.98	0.7	30	34	0.7
Cc1ccccc1NS(=O)(=O)c1cccc(-c2nnc(-c3ccccc3)o2)c1	-0.43	0.6	12	37	0.9
Cc1cc2ncn(-c3ncnc4sc5c(c34)CCC(C)C5)c2cc1C (stereo unspecified)	.	0.6	80*	43	0.2
COC(=O)c1sccc1NC(=S)N1CCCCC1C (stereo unspecified)	-1	0.8	63*	22	0.4
CCOc1cc(C(=O)Nc2cccc3ncccc23)cc(OCC)c1OCC	0.062	0.8	11	16	0.9
O=C(CNC(=O)c1ccc(Cl)cc1)NCCCn1ccnc1	.	0.2	85*	79*	0.1
CCCCNC(=O)c1onc(CSc2ccc(Cl)cc2)c1C(=O)NCCCC	-0.9	.	.	.	.
Cc1cc(NC(=O)CSc2ccc3nnc(-c4cccs4)n3n2)no1	.	0.2	14	75*	0.9
CCn1c(CCNC(=O)c2cccs2)nnc1SCC(=O)c1ccc(OC)cc1	0.23	.	.	.	.
COC(=O)c1ccc(CSc2nnnn2Cc2ccccc2)cc1	-3.2	0.2	31	78*	0.7
CN(CC(=O)N1CCc2ccccc21)S(=O)(=O)c1ccc(Cl)cc1	-1.3	2.7*	60*	-167	0.4
O=C(Oc1oc(-c2ccco2)nc1C=Nc1ccc(Cl)cc1)c1ccco1	.	0.9	-6	10	1.1
CCOC(=O)C1=C(C)NC(C)=C(C(=O)OCC)C1c1cc(N)ccc1OC(F)F	-0.22	0.4	49	57*	0.5
CCc1nnc(NC(=O)CSc2nnc(-c3cc4ccccc4cc3O)n2CC)s1	-1.7	0.1	52*	90*	0.5
Cc1nc2ccc(S(=O)(=O)N(C)CC(=O)N3CCc4ccccc4C3)cc2s1	0.91	0.6	39	45	0.6
Cc1cc(C)c(S(=O)(=O)NCc2cn3c(C)csc3n2)c(C)c1	0.21	1.2	51*	-21	0.5
CCCC(=O)NC(c1ccc(OC)c(OC)c1)c1c(O)ccc2ccccc12 (stereo unspecified)	0.12	0.3	74*	71*	0.3
Cc1nc(CNS(=O)(=O)c2cccc(F)c2)cs1	1.5	0.9	28	5	0.7
O=C(CCCC(=O)N(c1ccc2c(c1)OCCO2)C(C(=O)NC1CCCCC1)c1ccc(F)cc1)Nc1ccccn1 (stereo unspecified)	.	2*	52*	-100	0.5
Cc1sc(NC(=O)CSC2=NCCS2)nc1-c1ccccc1	-4.4*	0.6	36	42	0.6
Cc1cccc(-c2cc3nc4c(c(NCc5ccco5)n3n2)CCCC4)c1	-3.1	0.7	15	35	0.8
COc1ccc(CCNC(=O)c2c(C)noc2C)cc1	1.2	0.9	14	12	0.9
COc1ccc(S(=O)(=O)N2CCOC2CNC(=O)C(=O)NCCCn2ccnc2)cc1OC (stereo unspecified)	2.2	.	.	.	.
SMILES	Cav3 T inh	CYP2C9 act	CYP2C19 inh	CYP2C9 inh	CYP2C19 activ
CCCNC(=O)c1onc(CSc2ccc(F)cc2)c1C(=O)NCCC	0.053	.	.	.	.
Cc1nc(-c2cccc(S(=O)(=O)N3CC(C)OC(C)C3)c2)cs1 (stereo unspecified)	0.24	0.8	77*	20	0.2
Cc1cc(S(=O)(=O)N(C)CCc2ccccc2)ccc1-n1cnnn1	1.6	0.7	57*	26	0.4
N#Cc1cc(Cl)c(N2CCOCC2)cc1C#N	0.57	1	1	4	1
COc1ccc(CCNC(=O)COC(=O)c2cnc(C)cn2)cc1	-0.53	0.7	5	27	1
Cc1noc(C)c1CSc1nnc(-c2c[nH]c3ccccc23)n1-c1ccc(Cl)cc1	0.67	1	-7	0	1.1
COc1cc(C(=O)Oc2c(CN3CCOCC3)cc(Cl)c3cccnc23)cc(OC)c1OC	.	0.6	66*	37	0.3
Cc1cc(C)nc(SCC(=O)Nc2ccc(S(=O)(=O)NCCO)cc2)n1	0.045	0.9	0	15	1
CC(C)COC(=O)C(C#N)c1nc2ccccc2nc1N1CCN(Cc2ccccc2)CC1 (stereo unspecified)	-4*	0.8	7	23	0.9
COc1ccccc1CN1CC(C(=O)NCc2cccnc2)CC1=O (stereo unspecified)	1.1	1	8	1	0.9

Compound activity as filed in PubChem.
